According to PubChem BioAssay AID1671192 (National Center for Advancing Translational Sciences (NCATS), 2021):
Inconclusive results are not listed. Active and inactive are the calls of the source. Calls come from the whole dose curve; as a rule, active = well fitted curve in the direction sought with a large enough effect; inconclusive = small, poorly fitted or top-dose-only effect, or another doubt; inactive = no such curve, though single readings can be large or run the other way.

Target: Polyunsaturated fatty acid lipoxygenase ALOX15 (Homo sapiens) (UniProt P16050)
Sequence (P16050 whole entry, looked up): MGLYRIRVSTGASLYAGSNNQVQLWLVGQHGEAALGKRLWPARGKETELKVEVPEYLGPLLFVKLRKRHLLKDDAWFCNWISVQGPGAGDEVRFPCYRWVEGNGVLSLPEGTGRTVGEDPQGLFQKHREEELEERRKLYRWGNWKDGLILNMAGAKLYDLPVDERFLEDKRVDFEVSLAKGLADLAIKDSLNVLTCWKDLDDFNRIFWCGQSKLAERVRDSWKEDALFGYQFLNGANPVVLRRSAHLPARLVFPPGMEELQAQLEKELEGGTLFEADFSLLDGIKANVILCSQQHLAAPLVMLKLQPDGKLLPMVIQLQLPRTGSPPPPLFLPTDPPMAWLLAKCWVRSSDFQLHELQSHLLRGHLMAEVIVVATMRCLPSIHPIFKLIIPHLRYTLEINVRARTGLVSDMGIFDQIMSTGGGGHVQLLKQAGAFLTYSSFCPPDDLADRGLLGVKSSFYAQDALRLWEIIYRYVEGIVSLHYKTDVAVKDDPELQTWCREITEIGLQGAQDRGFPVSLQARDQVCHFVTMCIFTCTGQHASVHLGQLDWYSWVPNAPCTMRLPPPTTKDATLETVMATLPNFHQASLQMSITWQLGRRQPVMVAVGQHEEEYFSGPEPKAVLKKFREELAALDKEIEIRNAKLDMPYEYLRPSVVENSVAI
Assay: Counterscreen qHTS for inhibitors of human arachidonate 12S-lipoxygenase (ALOX12): ALOX15 Assay; note: 0% is about no effect
Settings: purified ALOX15 enzyme activity; series mostly up to 110 µM; activity change, negative = inhibition: at the top concentration
In short: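 Xylenol orange–ferric complex formation, read as the 573 nm to 405 nm absorbance ratio, tracks product from 50 uM arachidonic acid turned over for 30 min at RT. Enzyme is 40 nM ALOX15, pH 7.5 HEPES buffer, compound-preincubated 15 min.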

Row | Structure (SMILES) | activity change, negative = inhibition
1 | CN(C)CC(=O)N1Cc2ccccc2CC2(CCCN(CC3CCNC3)C2)C1 (configuration not stated) | -21.8% (inactive)
2 | CN1CC(=O)N(C2CCCNCC2)Cc2c(NCC3CC3)ncnc21 (configuration not stated) | 2.11% (inactive)
3 | CN1CC(=O)N(C2CCNC2)Cc2c(NC3CCN(Cc4ccccc4)CC3)ncnc21 (configuration not stated) | -12.4% (inactive)
4 | O=C1NCc2ccccc2CC12CCCN2Cc1cccc(O)c1 (configuration not stated) | -11.9% [at 146 µM] (inactive)
5 | O=C1Nc2ccccc2CN(C/C=C/c2ccccc2)C12CCNC2 (configuration not stated) | -5.11% [at 146 µM] (inactive)
6 | CC(=O)N1CCN(c2ccc(Cl)nn2)C(=O)C1 | -19.6% [at 146 µM] (inactive)
7 | CC(=O)Nc1ccc(CN2CCCC23Cc2ccccc2CN(C(=O)CCC(=O)O)C3)cc1 (configuration not stated) | -10.9% (inactive)
8 | c1ccc2c(c1)COC1(CCNC1)CN2CC1CCCC1 (configuration not stated) | 0.378% [at 146 µM] (inactive)
9 | CCCCCNc1ncnc2c1CN(C1CCNCC1)C(=O)CN2C | -5.83% [at 146 µM] (inactive)
10 | COc1ccc(CN2CCCCC23Cc2ccccc2CNC3=O)c(OC)c1 (configuration not stated) | -15.9% (inactive)
11 | Cc1cc(C(=O)NCc2ccncc2)c2c(C3CCNCC3)noc2n1 | -20.4% (inactive)
12 | CN1CC(=O)N(C2CCCNC2)Cc2c1ncnc2N1CCc2ccccc2C1 (configuration not stated) | 1.42% (inactive)
13 | COc1cccc(-c2ccc(CN)cc2)c1 | -1.18% [at 146 µM] (inactive)
14 | NCc1ccc(-c2cc(C(F)(F)F)ccc2Cl)cc1 | 81.7% [at 146 µM] (inactive)
15 | COCCNC(=O)c1cc(C)nc2onc(C3CCCNC3)c12 (configuration not stated) | -17.9% [at 146 µM] (inactive)
16 | FC(F)(F)c1ccc(CN2CCCC3(CC(c4cccc(C(F)(F)F)c4)=NO3)C2)cc1 (configuration not stated) | -20.9% (inactive)
17 | CN(C)CCCC(=O)N1Cc2ccccc2CC2(CCCCN2Cc2ccccc2)C1 (configuration not stated) | -19.7% (inactive)
18 | CC(=O)NC1CC2(CCN(C(=O)CCCNC(=O)OC(C)(C)C)CC2)Oc2ccccc21 (configuration not stated) | 7.33% (inactive)
19 | O=C(N1CCOCC1)N1CCCC1c1nnc2n1CCNC2 (configuration not stated) | -2.38% [at 146 µM] (inactive)

Row | Structure (SMILES) | activity change, negative = inhibition
20 | COc1ccc(-c2nc(C3CC3)nc3c2CN([S+](=O)([O-])c2ccccc2)CC3)cc1 | 0.186% (inactive)
21 | NCc1ccc(-c2ccc(OC(F)(F)F)cc2)cc1 | 29.9% [at 146 µM] (inactive)
22 | O=c1n(-c2ccc(C(F)(F)F)cc2)nc2n1CCN(Cc1ccc(C(F)(F)F)cc1)C2 | -22.9% (inactive)
23 | CNCc1ccc(N2CCCC2)cc1 | 57.7% [at 233 µM] (inactive)
24 | O=c1[nH]c(C2CCCN(Cc3cccc(Cl)c3)C2)nc2ccc(F)cc12 (configuration not stated) | -9.91% (inactive)
25 | CN(c1ccc(Cl)c(Cl)c1)C1CNC1 | -16.7% [at 146 µM] (inactive)
26 | C[S+](=O)([O-])N1CCCC(c2nnc3n2CCNC3)C1 (configuration not stated) | -4.91% [at 146 µM] (inactive)
27 | CCOCCCNc1ncnc2c1CN(C1CCNCC1)C(=O)CN2C | -7.5% (inactive)
28 | COc1ccccc1CNc1ncnc2c1CN(C1CCCNC1)C(=O)CN2C (configuration not stated) | -12.3% (inactive)
29 | FC(F)(F)c1ccc(N2C3CCC2CN(Cc2cccs2)C3)cc1 | -29.5% [at 146 µM] (inactive)
30 | O=C(c1ccc2c(c1)OCO2)N1CCCC2(CC(c3ccccc3)=NO2)C1 (configuration not stated) | 4.68% (inactive)
31 | O=C1NCc2ccccc2CC12CCN(Cc1ccccc1F)C2 (configuration not stated) | 1.86% [at 146 µM] (inactive)
32 | N#Cc1ccccc1CN1CCCC12Cc1ccccc1CNC2=O (configuration not stated) | -0.198% [at 146 µM] (inactive)
33 | O=C(NC1CC1)c1cc(C2CC2)nc2onc(C3CCNC3)c12 (configuration not stated) | -20.2% [at 146 µM] (inactive)
34 | CN1CC(=O)N(C2CCCNCC2)Cc2c1ncnc2N1CCCC(F)C1 (configuration not stated) | 2.56% (inactive)
35 | CN1CC(=O)N(c2cccc(F)c2)Cc2c(NC3CCNCC3)ncnc21 | -19% (inactive)
36 | O=C1c2ccccc2CN1C1CCN(Cc2ccsc2)CC1 | -5.25% [at 146 µM] (inactive)
37 | O=C(N1CCCCC1)N1CCCC1c1nnc2n1CCNC2 (configuration not stated) | -11.3% (inactive)
